# According to paper PMC5349851, “Combinatorial bZIP dimers display complex DNA-binding specificity landscapes”:
# Key:
# Assay in all cases: SELEX-seq (CSI, HT-SELEX, round 3); SELEX-seq: 1x PBS (10 mM phosphate, 137 mM NaCl, 2.7 mM KCl) pH 7.6, 2.5 mM DTT, 50 ng/ul poly dI-dC, 0.1% BSA, 50 nM biotinylated bZIP (1:3 with partner for heterodimers), 100 nM library, room temperature, 1 h, 3 rounds; high values mean tight binding
# Conditions in all cases: protein: recombinant;recombinant; copies: 1;1; dsDNA, one strand shown
# JUNB;DBP = biological target: T1, JUNB;DBP (Homo sapiens;Homo sapiens, UniProt P17275;Q10586 259-332;246-324, |)
# T1 sequence 1: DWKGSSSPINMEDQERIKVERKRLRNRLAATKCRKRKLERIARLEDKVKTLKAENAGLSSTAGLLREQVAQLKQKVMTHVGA
# T1 sequence 2: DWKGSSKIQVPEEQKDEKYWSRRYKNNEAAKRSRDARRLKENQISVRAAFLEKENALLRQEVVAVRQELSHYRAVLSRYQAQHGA
# BATF;ATF3 = biological target: T2, BATF;ATF3 (Homo sapiens;Homo sapiens, UniProt Q16520;P18847 17-90;77-150, |)
# T2 sequence 1: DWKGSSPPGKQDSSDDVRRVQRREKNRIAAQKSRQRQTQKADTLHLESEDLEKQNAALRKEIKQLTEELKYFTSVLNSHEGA
# T2 sequence 2: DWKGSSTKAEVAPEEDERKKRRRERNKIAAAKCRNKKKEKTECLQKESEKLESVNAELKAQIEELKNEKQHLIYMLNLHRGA
# BATF;CEBPA = BATF;CEBPA (Homo sapiens;Homo sapiens, UniProt Q16520;P49715 17-90;273-345, |)
# FOSL1;ATF3 = biological target: T3, FOSL1;ATF3 (Homo sapiens;Homo sapiens, UniProt P15407;P18847 96-169;77-150, |)
# T3 sequence 1: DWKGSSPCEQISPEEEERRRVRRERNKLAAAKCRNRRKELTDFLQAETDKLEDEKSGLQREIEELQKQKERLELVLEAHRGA
# T3 sequence 2: T2 sequence 2
# FOSL1;CEBPA = FOSL1;CEBPA (Homo sapiens;Homo sapiens, UniProt P15407;P49715 96-169;273-345, |)
# FOSL1;JUN = FOSL1;JUN (Homo sapiens;Homo sapiens, UniProt P15407;P05412 96-169;243-316, |)
# FOSL1;BATF3 = biological target: T4, FOSL1;BATF3 (Homo sapiens;Homo sapiens, UniProt P15407;Q9NR55 96-169;26-99, |)
# T4 sequence 1: T3 sequence 1
# T4 sequence 2: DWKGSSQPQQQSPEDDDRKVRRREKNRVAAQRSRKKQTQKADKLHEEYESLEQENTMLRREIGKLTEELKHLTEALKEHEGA
# FOS;ATF3 = FOS;ATF3 (Homo sapiens;Homo sapiens, UniProt P01100;P18847 128-201;77-150, |)
# FOS;ATF4 = FOS;ATF4 (Homo sapiens;Homo sapiens, UniProt P01100;P18848 128-201;269-346, |)
# FOS;BATF3 = FOS;BATF3 (Homo sapiens;Homo sapiens, UniProt P01100;Q9NR55 128-201;26-99, |)
# FOS;ATF2 = FOS;ATF2 (Homo sapiens;Homo sapiens, UniProt P01100;P15336 128-201;343-417, |)
# FOS;DBP = FOS;DBP (Homo sapiens;Homo sapiens, UniProt P01100;Q10586 128-201;246-324, |)
# ATF5;CEBPG = biological target: T5, ATF5;CEBPG (Homo sapiens;Homo sapiens, UniProt Q9Y2D1;P53567 199-275;52-130, |)
# T5 sequence 1: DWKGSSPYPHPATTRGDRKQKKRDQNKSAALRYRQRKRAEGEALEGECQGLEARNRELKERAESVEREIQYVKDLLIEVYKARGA
# T5 sequence 2: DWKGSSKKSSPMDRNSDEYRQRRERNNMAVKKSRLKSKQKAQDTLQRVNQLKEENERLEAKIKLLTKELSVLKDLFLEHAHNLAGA
# ATF5;CEBPA = ATF5;CEBPA (Homo sapiens;Homo sapiens, UniProt Q9Y2D1;P49715 199-275;273-345, |)
# ATF5;JUN = ATF5;JUN (Homo sapiens;Homo sapiens, UniProt Q9Y2D1;P05412 199-275;243-316, |)
# ATF5;BATF3 = biological target: T6, ATF5;BATF3 (Homo sapiens;Homo sapiens, UniProt Q9Y2D1;Q9NR55 199-275;26-99, |)
# T6 sequence 1: T5 sequence 1
# T6 sequence 2: T4 sequence 2
# DDIT3;CEBPG = DDIT3;CEBPG (Homo sapiens;Homo sapiens, UniProt P35638;P53567 88-169;52-130, |)
# MAFB;ATF4 = MAFB;ATF4 (Homo sapiens;Homo sapiens, UniProt Q9Y5Q3;P18848 212-305;269-346, |)
# BATF2;ATF3 = biological target: T7, BATF2;ATF3 (Homo sapiens;Homo sapiens, UniProt Q8N1L9;P18847 8-85;77-150, |)
# T7 sequence 1: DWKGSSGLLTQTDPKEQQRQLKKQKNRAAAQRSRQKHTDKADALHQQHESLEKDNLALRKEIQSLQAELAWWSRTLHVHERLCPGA
# T7 sequence 2: T2 sequence 2
# BATF2;JUN = BATF2;JUN (Homo sapiens;Homo sapiens, UniProt Q8N1L9;P05412 8-85;243-316, |)
# Chain of BATF2;JUN (P05412 other isoform, or with tags, fused parts or gaps |): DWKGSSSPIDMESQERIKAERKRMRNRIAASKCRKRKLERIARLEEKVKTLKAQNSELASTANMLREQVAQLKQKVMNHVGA
# Chain of DDIT3;CEBPG (P35638 other isoform, or with tags, fused parts or gaps |): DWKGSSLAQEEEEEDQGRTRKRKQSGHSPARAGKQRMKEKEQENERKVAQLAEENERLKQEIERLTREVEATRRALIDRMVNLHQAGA
# Chain of MAFB;ATF4 (Q9Y5Q3 other isoform, or with tags, fused parts or gaps |, chain 1 of 2): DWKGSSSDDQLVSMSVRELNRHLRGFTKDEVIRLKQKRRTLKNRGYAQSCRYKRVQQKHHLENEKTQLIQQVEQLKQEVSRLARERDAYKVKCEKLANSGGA
# Chain of MAFB;ATF4 (P18848 other isoform, or with tags, fused parts or gaps |, chain 2 of 2): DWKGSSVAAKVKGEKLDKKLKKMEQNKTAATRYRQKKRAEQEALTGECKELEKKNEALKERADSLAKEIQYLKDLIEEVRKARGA
# Chain of FOS;DBP (P01100 other isoform, or with tags, fused parts or gaps |): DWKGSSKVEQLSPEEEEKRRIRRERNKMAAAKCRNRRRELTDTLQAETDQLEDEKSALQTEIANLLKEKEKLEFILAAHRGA
# Chain of FOS;ATF2 (P01100 other isoform, or with tags, fused parts or gaps |, chain 1 of 2): as the sequence (P01100 other isoform, or with tags, fused parts or gaps |) above
# Chain of FOS;ATF2 (P15336 other isoform, or with tags, fused parts or gaps |, chain 2 of 2): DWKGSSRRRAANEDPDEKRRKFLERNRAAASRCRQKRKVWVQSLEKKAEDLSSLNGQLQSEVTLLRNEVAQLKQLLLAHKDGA
# Chain of FOS;ATF4 (P01100 other isoform, or with tags, fused parts or gaps |, chain 1 of 2): as the sequence (P01100 other isoform, or with tags, fused parts or gaps |) above
# Chain of FOS;ATF4 (P18848 other isoform, or with tags, fused parts or gaps |, chain 2 of 2): as the sequence (P18848 other isoform, or with tags, fused parts or gaps |, chain 2 of 2) above
# Chain of FOS;ATF3 (P01100 other isoform, or with tags, fused parts or gaps |, chain 1 of 2, one chain of several): as the sequence (P01100 other isoform, or with tags, fused parts or gaps |) above
# Chain of FOS;BATF3 (P01100 other isoform, or with tags, fused parts or gaps |): as above
# Chain of BATF;CEBPA (P49715 other isoform, or with tags, fused parts or gaps |): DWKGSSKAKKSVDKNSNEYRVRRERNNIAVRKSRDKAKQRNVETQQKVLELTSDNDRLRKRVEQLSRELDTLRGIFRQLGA
# Chain of ATF5;JUN (P05412 other isoform, or with tags, fused parts or gaps |): as the sequence (P05412 other isoform, or with tags, fused parts or gaps |) above
Sequence,binding signal (JUNB;DBP),binding signal (BATF;ATF3),binding signal (BATF;CEBPA),binding signal (FOSL1;ATF3),binding signal (FOSL1;CEBPA),binding signal (FOSL1;JUN),binding signal (FOSL1;BATF3),binding signal (FOS;ATF3),binding signal (FOS;ATF4),binding signal (FOS;BATF3),binding signal (FOS;ATF2),binding signal (FOS;DBP),binding signal (ATF5;CEBPG),binding signal (ATF5;CEBPA),binding signal (ATF5;JUN),binding signal (ATF5;BATF3),binding signal (DDIT3;CEBPG),binding signal (MAFB;ATF4),binding signal (BATF2;ATF3),binding signal (BATF2;JUN)
ATGACGTAAT,0.727 relative CSI intensity (max = 1),0.0836 relative CSI intensity (max = 1),0.00231 relative CSI intensity (max = 1),0.0529 relative CSI intensity (max = 1),0.208 relative CSI intensity (max = 1),0.0392 relative CSI intensity (max = 1),0.0576 relative CSI intensity (max = 1),0.0389 relative CSI intensity (max = 1),0.0605 relative CSI intensity (max = 1),0.0787 relative CSI intensity (max = 1),0.133 relative CSI intensity (max = 1),0.614 relative CSI intensity (max = 1),0.502 relative CSI intensity (max = 1),0.488 relative CSI intensity (max = 1),0.289 relative CSI intensity (max = 1),0.0199 relative CSI intensity (max = 1),0.437 relative CSI intensity (max = 1),0.108 relative CSI intensity (max = 1),0.00842 relative CSI intensity (max = 1),0.116 relative CSI intensity (max = 1)
ATGATGCAAT,0.0471 relative CSI intensity (max = 1),,0.0115 relative CSI intensity (max = 1),0.00412 relative CSI intensity (max = 1),0.368 relative CSI intensity (max = 1),0.00257 relative CSI intensity (max = 1),0.00287 relative CSI intensity (max = 1),0.0114 relative CSI intensity (max = 1),0.00384 relative CSI intensity (max = 1),,,0.0452 relative CSI intensity (max = 1),0.687 relative CSI intensity (max = 1),0.756 relative CSI intensity (max = 1),0.0503 relative CSI intensity (max = 1),0.00117 relative CSI intensity (max = 1),0.574 relative CSI intensity (max = 1),0.0202 relative CSI intensity (max = 1),0.003 relative CSI intensity (max = 1),0.00706 relative CSI intensity (max = 1)
ATGACGTCAT,1 relative CSI intensity (max = 1),0.113 relative CSI intensity (max = 1),0.00178 relative CSI intensity (max = 1),0.156 relative CSI intensity (max = 1),0.261 relative CSI intensity (max = 1),0.478 relative CSI intensity (max = 1),0.282 relative CSI intensity (max = 1),0.117 relative CSI intensity (max = 1),1 relative CSI intensity (max = 1),1 relative CSI intensity (max = 1),1 relative CSI intensity (max = 1),0.887 relative CSI intensity (max = 1),0.529 relative CSI intensity (max = 1),0.516 relative CSI intensity (max = 1),0.742 relative CSI intensity (max = 1),0.681 relative CSI intensity (max = 1),1 relative CSI intensity (max = 1),0.336 relative CSI intensity (max = 1),0.0121 relative CSI intensity (max = 1),0.299 relative CSI intensity (max = 1)
ATGACGGAAT,0.0141 relative CSI intensity (max = 1),0.019 relative CSI intensity (max = 1),,0.0493 relative CSI intensity (max = 1),0.00381 relative CSI intensity (max = 1),0.00225 relative CSI intensity (max = 1),,0.0362 relative CSI intensity (max = 1),0.00272 relative CSI intensity (max = 1),,,0.0179 relative CSI intensity (max = 1),0.0428 relative CSI intensity (max = 1),0.0438 relative CSI intensity (max = 1),,,0.0328 relative CSI intensity (max = 1),0.014 relative CSI intensity (max = 1),,0.00635 relative CSI intensity (max = 1)
ATGACGCAAT,0.162 relative CSI intensity (max = 1),0.0223 relative CSI intensity (max = 1),0.00768 relative CSI intensity (max = 1),0.0466 relative CSI intensity (max = 1),0.765 relative CSI intensity (max = 1),0.0151 relative CSI intensity (max = 1),,0.0598 relative CSI intensity (max = 1),0.0149 relative CSI intensity (max = 1),0.00954 relative CSI intensity (max = 1),0.00209 relative CSI intensity (max = 1),0.194 relative CSI intensity (max = 1),0.902 relative CSI intensity (max = 1),0.864 relative CSI intensity (max = 1),0.0554 relative CSI intensity (max = 1),0.00351 relative CSI intensity (max = 1),0.339 relative CSI intensity (max = 1),0.0526 relative CSI intensity (max = 1),0.00454 relative CSI intensity (max = 1),0.0567 relative CSI intensity (max = 1)
CCTGACGTCA,0.0067 relative CSI intensity (max = 1),0.0203 relative CSI intensity (max = 1),,0.0517 relative CSI intensity (max = 1),0.00677 relative CSI intensity (max = 1),0.00953 relative CSI intensity (max = 1),0.0211 relative CSI intensity (max = 1),0.0295 relative CSI intensity (max = 1),0.0251 relative CSI intensity (max = 1),0.0279 relative CSI intensity (max = 1),0.00727 relative CSI intensity (max = 1),0.057 relative CSI intensity (max = 1),0.072 relative CSI intensity (max = 1),0.0673 relative CSI intensity (max = 1),0.288 relative CSI intensity (max = 1),0.0107 relative CSI intensity (max = 1),0.0315 relative CSI intensity (max = 1),0.182 relative CSI intensity (max = 1),0.00318 relative CSI intensity (max = 1),0.0191 relative CSI intensity (max = 1)
